Data taken from PubChem BioAssay.
For some assays here: Entries with a potency or affinity are not part of this list. Records with an inconclusive call do not appear. Active and inactive are the calls of the source.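 The calls were made as follows, unless noted: active = falling signal with fitted half-maximal potency no higher than twice the top valid tested dose; inconclusive = poor fit quality, or flat fit spanning -70% to -30%; inactive = potency over limit, rising signal, or flat fit inside 30%.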

Key:
[1] = binders of probe aFSTL3 on microarray, primary screen, stem cell growth factor project, biochemical, small-molecule microarray, fluorescence 635/667 (AID 1064); conditions: higher = more signal;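 also: measures binding of the biotinylated anti-FSTL3 antibody to printed compounds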
[2] = binders from COS7 lysate, DM2A8 probe, primary screen, torsin A project, cell lysate, small-molecule microarray, fluorescence 635/667 (AID 1065); conditions: higher = more signal, COS7 lysate expressing mutant human TOR1A
[3] = binders of probe aFGF2 on microarray, primary screen, stem cell growth factor project, biochemical, small-molecule microarray, fluorescence 635/667 (AID 1067); conditions: higher = more signal;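 also: measures binding of biotinylated aFGF2 protein to printed compounds on slides; z-score merges feature fluorescence and signal-to-noise across triplicate slides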
[4] = binders of probe aFGF10 on microarray, primary screen, stem cell growth factor project, biochemical, small-molecule microarray, fluorescence 635/667 (AID 1071); conditions: higher = more signal;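 also: score merges 667 nm spot intensity and signal to noise from triplicate slides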
[5] = molecular target: Neurogenic locus notch homolog protein 2 (Homo sapiens) (UniProt Q04721); assay: Notch2 binders on small-molecule microarrays, primary screen, biochemical, small-molecule microarray, 635 nm fluorescence, stem cell growth factors (AID 1073); conditions: Notch2 binding, higher = more signal
Sequence of Neurogenic locus notch homolog protein 2 (Homo sapiens) (Q04721 whole entry, looked up, canonical isoform): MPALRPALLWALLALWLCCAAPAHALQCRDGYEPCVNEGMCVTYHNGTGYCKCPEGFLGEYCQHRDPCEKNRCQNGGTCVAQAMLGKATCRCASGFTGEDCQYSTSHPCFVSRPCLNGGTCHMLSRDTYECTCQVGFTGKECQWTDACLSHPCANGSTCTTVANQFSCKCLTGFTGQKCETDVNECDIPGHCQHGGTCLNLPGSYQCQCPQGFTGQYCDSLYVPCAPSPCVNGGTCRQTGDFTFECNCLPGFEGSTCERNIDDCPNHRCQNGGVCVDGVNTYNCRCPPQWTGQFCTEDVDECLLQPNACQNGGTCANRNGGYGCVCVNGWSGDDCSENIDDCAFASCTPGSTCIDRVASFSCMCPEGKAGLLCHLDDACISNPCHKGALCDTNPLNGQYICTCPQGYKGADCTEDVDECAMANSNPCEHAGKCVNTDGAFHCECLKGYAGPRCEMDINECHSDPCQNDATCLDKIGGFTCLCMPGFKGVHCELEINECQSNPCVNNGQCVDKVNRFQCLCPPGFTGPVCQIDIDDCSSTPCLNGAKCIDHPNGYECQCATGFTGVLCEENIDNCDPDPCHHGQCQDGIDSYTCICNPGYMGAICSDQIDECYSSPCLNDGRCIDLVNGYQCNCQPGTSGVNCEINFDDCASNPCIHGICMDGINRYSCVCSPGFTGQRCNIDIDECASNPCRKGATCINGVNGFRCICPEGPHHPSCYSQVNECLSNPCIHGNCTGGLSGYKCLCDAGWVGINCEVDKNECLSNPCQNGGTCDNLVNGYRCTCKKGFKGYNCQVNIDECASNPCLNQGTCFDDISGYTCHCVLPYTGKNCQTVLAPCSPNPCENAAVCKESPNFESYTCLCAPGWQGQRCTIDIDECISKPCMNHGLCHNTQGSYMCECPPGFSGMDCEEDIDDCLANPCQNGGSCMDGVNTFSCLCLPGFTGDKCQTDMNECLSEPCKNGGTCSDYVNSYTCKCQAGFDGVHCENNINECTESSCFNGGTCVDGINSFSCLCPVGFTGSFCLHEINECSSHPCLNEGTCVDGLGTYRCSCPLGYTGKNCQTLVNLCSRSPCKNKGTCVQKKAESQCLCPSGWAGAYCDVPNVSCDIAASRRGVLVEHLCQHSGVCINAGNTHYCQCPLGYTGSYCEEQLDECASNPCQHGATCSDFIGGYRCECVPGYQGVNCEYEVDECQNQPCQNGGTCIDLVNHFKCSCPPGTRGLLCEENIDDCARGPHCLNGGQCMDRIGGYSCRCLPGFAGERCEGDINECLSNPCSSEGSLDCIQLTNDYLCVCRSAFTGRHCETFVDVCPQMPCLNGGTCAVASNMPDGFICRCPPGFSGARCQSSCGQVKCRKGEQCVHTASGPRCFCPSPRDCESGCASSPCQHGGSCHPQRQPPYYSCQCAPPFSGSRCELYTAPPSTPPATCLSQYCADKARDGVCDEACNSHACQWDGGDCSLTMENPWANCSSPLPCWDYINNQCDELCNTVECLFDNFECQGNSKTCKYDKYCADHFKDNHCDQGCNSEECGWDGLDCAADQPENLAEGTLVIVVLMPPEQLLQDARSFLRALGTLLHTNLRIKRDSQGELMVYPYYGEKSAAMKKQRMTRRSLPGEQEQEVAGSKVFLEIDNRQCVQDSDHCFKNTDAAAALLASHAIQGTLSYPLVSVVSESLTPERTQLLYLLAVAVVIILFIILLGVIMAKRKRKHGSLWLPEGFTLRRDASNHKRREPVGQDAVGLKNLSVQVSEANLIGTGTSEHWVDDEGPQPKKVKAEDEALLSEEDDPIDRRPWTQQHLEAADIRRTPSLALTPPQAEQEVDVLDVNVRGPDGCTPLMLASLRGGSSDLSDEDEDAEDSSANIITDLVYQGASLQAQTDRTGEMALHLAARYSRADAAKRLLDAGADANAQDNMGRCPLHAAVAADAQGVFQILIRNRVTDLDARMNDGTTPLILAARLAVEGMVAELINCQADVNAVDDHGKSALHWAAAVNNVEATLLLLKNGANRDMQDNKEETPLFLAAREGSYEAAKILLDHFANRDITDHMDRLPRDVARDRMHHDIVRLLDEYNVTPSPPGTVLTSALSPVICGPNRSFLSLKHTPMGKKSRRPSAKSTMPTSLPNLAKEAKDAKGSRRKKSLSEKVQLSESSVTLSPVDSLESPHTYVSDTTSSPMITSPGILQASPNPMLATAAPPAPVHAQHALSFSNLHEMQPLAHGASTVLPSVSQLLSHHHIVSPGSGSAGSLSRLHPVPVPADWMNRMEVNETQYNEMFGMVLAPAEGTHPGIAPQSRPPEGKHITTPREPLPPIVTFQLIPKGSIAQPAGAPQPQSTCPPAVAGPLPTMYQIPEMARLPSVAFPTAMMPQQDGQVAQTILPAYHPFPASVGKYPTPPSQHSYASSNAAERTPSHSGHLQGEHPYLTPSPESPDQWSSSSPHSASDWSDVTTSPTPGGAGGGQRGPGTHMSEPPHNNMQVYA

[6] = molecular target: Pro-neuregulin-1, membrane-bound isoform (Homo sapiens) (UniProt Q02297); assay: NRG1 binders on small-molecule microarrays, primary screen, psychiatric disease protein project, biochemical, small-molecule microarray, fluorescence 635/667 (AID 1075); conditions: NRG1 binding, 635 nm fluorescence, higher = more signal;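 also: score combines 667 nm spot fluorescence with signal to noise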
Sequence of Pro-neuregulin-1, membrane-bound isoform (Homo sapiens) (Q02297 whole entry, looked up, the tested form may be a part, canonical isoform): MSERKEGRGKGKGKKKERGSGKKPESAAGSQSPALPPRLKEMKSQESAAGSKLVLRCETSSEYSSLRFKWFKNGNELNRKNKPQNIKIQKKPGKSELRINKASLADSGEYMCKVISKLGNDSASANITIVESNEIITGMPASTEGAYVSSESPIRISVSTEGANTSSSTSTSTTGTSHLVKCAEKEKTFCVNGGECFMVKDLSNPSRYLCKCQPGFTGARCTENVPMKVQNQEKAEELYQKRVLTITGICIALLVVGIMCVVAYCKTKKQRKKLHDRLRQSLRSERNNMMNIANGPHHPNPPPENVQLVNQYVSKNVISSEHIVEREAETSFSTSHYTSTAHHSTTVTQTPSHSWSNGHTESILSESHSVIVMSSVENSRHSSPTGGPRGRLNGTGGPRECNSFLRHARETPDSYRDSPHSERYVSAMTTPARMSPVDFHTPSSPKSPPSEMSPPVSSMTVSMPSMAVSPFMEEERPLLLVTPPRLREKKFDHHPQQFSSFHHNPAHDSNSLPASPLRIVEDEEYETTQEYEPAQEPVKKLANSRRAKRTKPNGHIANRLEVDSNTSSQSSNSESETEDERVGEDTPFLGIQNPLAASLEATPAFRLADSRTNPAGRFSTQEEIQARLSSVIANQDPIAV

[7] = test system: Neuregulin-1 EGF-like domain; assay: binders of neuregulin-1 EGF-like domain, primary screen, biochemical, small-molecule microarray, 635 nm fluorescence (AID 1081); conditions: small-molecule microarray binding, higher = more signal;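 also: binding of the protein to compounds printed on small-molecule microarray slides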
[8] = FRG1 promoter luciferase signal modulators, primary screen, FRG1 inhibition for FSHD, cell-based, C2C12 myotubes, firefly/Renilla luciferase, luminescence (AID 1084); conditions: higher = more signal, called active from +8 up or from −8 down
[9] = binders of probe aFST on microarray, primary screen, stem cell growth factor project, biochemical, small-molecule microarray, fluorescence 635/667 (AID 1086); conditions: higher = more signal;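 also: score merges 667 nm fluorescence with signal-to-noise of each printed compound spot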
[10] = binders of probe aHhip on microarray, primary screen, stem cell growth factor project, biochemical, small-molecule microarray, fluorescence 635/667 (AID 1087); conditions: higher = more signal;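 also: score merges spot fluorescence at 667nm with spot signal to noise ratio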
[11] = test system: PRMT1 (protein arginine N-methyltransferase 1); assay: PRMT1 binders on small-molecule microarrays, primary screen, biochemical, small-molecule microarray, 635 nm fluorescence (AID 1088); conditions: small-molecule microarray binding, higher = more signal;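 also: binding of Prmt1 protein to compounds spotted on small-molecule microarray slides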
[12] = yeast growth modulation, basal conditions, primary screen, YJM789 clinical isolate, OD600, 24 h (AID 1089);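 also: growth of clinical yeast isolate S. cerevisiae YJM 789 seeded 1000 cells per well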; conditions: S. cerevisiae YJM789 growth, higher = more signal, called active from +8 up or from −8 down
[13] = fission yeast growth modulation, primary screen, strain 972, OD600, 24 h, no modulator (AID 1090);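 also: basal condition with compound alone and no growth modifier present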; conditions: S. pombe 972 growth, higher = more signal, called active from +8 up or from −8 down
[14] = S. cerevisiae growth modulation with rapamycin, primary screen, strain BY4716, OD600, 96 h (AID 1091); conditions: higher = more signal, called active from +8 up or from −8 down
[15] = molecular target: Torsin-1A-interacting protein 2 (Homo sapiens) (UniProt Q8NFQ8); assay: LULL1 binders on small-molecule microarray, primary screen, cell lysate, human LULL1 lysate, 635/667 nm fluorescence (AID 1092); conditions: hLULL1 lysate binding, 635 nm fluorescence, higher = more signal;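 also: probe is lysate of COS7 cells overexpressing human LULL1; score merges per-feature 667 nm fluorescence with signal-to-noise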
Sequence of Torsin-1A-interacting protein 2 (Homo sapiens) (Q8NFQ8 whole entry, looked up): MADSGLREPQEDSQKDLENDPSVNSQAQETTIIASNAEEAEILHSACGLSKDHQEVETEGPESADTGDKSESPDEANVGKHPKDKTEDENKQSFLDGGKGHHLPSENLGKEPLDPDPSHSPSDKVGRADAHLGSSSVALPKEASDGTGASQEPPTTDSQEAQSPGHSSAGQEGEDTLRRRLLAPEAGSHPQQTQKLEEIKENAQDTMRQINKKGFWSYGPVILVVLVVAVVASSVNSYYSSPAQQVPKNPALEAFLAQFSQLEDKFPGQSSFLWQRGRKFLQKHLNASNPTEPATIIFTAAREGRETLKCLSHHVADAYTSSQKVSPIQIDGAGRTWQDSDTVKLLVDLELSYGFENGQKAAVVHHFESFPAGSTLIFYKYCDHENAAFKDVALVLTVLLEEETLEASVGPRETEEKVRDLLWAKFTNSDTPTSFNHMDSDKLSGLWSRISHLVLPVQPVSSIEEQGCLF

[16] = E. coli growth modulation, two-sided OD650, primary screen, E. coli filamentation project, strain DRC41, 24 h (AID 1093); conditions: OD650, 24 h, higher = more signal, called active from +8 up or from −8 down;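 also: MC1000 strain lacking acrAB efflux and sulA so SOS filamentation is blocked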
[17] = Cryptococcus neoformans growth inhibition, dose response, Alamar Blue, cherry-picks (AID 686998)
[18] = inducers of Cryptococcus neoformans cell lysis, dose response, AK release luminescence, cherry-picks (AID 687000;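 active = fitted dose curve reaches 40% lysis signal rise at or below the highest valid concentration tested for that sample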;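 also: luminescent detection of adenylate kinase leaking from lysed yeast; 0% = median neutral control signal and 100% = double that signal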)
[19] = HepG2 cell cytotoxicity, dose response, cytotoxicity control, cherry-picks, set 2 (AID 687002;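 active = a dose-response fit showing signal loss, with half-maximal concentration no higher than twice the top tested dose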)

CC(C)C(CO)N1C(=O)[C@@H]2C3C(=O)OCCC/C=C\[C@H]3OC23C=CCN(C(C)C)C(=O)[C@@H]13 (some centres not stated) showed a composite z-score [1] of 0.303, a composite z-score [2] of 0.716 and a composite z-score [3] of -0.116. For the same molecule, the composite z-score [4] was -0.836, the composite z-score [5] was -1.43 and the composite z-score [6] was 2.17. For the same molecule, the composite z-score [7] was 0.784, the z-score [8] was 0.366 (inactive) and the composite z-score [9] was -0.381. For the same molecule, the composite z-score [10] was -0.0994, the composite z-score [11] was 0.613 and the z-score [12] was -1.1 (inactive). For the same molecule, the z-score [13] was -1.55 (inactive), the z-score [14] was -1.1 (inactive) and the composite z-score [15] was 2.65. The z-score [16] was 2.41 (inactive).
Work on C/C=C/[C@@H](CCn1cc(CCO[Si](C(C)C)(C(C)C)C(C)C)nn1)[Si](C)(C)c1ccc(OC)cc1 yielded a composite z-score [1] of 0.502, a composite z-score [2] of -0.416 and a composite z-score [3] of -0.271. For the same molecule, the composite z-score [4] was -2.29, the composite z-score [5] was -2.88 and the composite z-score [6] was -0.774. For the same molecule, the composite z-score [7] was -0.48, the z-score [8] was -1.33 (inactive) and the composite z-score [9] was -0.986. For the same molecule, the composite z-score [10] was -0.413, the composite z-score [11] was -0.551 and the z-score [12] was -3.08 (inactive). The z-score [13] was -2.88 (inactive), the z-score [14] was -1.94 (inactive) and the composite z-score [15] was -0.356. The z-score [16] was -0.715 (inactive).
For CO[C@H]1O[C@H](CO)[C@@H](OC(=O)CCc2ccccc2)[C@@H]2OC(=O)[C@H](Cc3ccccc3)C/C=C/C[C@@H](Cc3ccccc3)C(=O)O[C@@H]12, the composite z-score [1] was -0.0198, the composite z-score [2] was -0.106 and the composite z-score [3] was -0.134. The composite z-score [4] was -0.357, the composite z-score [5] was -0.512 and the composite z-score [6] was 0.92. For the same molecule, the composite z-score [7] was 1.14, the z-score [8] was -1.51 (inactive) and the composite z-score [9] was -0.306. The composite z-score [10] was -0.337, the composite z-score [11] was 0.696 and the z-score [12] was -0.696 (inactive). For the same molecule, the z-score [13] was -2.18 (inactive), the z-score [14] was 11.3 (active) and the composite z-score [15] was 1.4. For the same molecule, the z-score [16] was 1.98 (inactive).
With C=CCN1C(=O)[C@@]2(O[C@@H](CCn3cc(CCO)nn3)[C@H]([Si](C)(C)c3ccc(OC)cc3)[C@H]2C)c2cc(N3C(=O)c4cccc5cccc3c45)ccc21 the composite z-score [1] was -0.323, the composite z-score [2] was 0.749 and the composite z-score [3] was -0.0839. The composite z-score [4] was 0.569, the composite z-score [5] was 0.705 and the composite z-score [6] was 1.11. The composite z-score [7] was 0.813, the z-score [8] was -2.79 (inactive) and the composite z-score [9] was 0.42. The composite z-score [10] was 0.142, the composite z-score [11] was 0.949 and the z-score [12] was -0.309 (inactive). The z-score [13] was 0.593 (inactive), the z-score [14] was 13.5 (active) and the composite z-score [15] was 0.875. The z-score [16] was 2.4 (inactive).
With O=C(C1CCOCC1)N1CC[C@@H]2[C@H]1c1cc(Br)ccc1N[C@@H]2CO the outcome [17] was “inactive”, the outcome [18] was “inactive” and the outcome [19] was “inactive”.
With C=CCN1C(=O)[C@@]2(O[C@@H](CCO)[C@H]([Si](C)(C)c3ccc(OC)cc3)[C@H]2C)c2cc(N3C(=O)c4cccc5cccc3c45)ccc21 the composite z-score [1] was -0.149, the composite z-score [2] was 0.0485 and the composite z-score [3] was -0.113. It also gave a composite z-score [4] of 0.349, a composite z-score [5] of 0.24 and a composite z-score [6] of 0.769. The composite z-score [7] was 0.876, the z-score [8] was -1.42 (inactive) and the composite z-score [9] was -0.169. For the same molecule, the composite z-score [10] was -0.0994, the composite z-score [11] was 1.18 and the z-score [12] was 2.89 (inactive). The z-score [13] was 1.89 (inactive), the z-score [14] was 36.3 (active) and the composite z-score [15] was 1.15. For the same molecule, the z-score [16] was 1.93 (inactive).
With CC(C)C[C@@H]1NC(=O)[C@@]23C(=O)N[C@@H](Cc4ccccc4)C2[C@H](C)[C@@]2(C)O[C@H]2C3/C=C/C/C=C\CNC(=O)[C@H](Cc2ccccc2)NC1=O (some centres not stated) the composite z-score [1] was -0.215, the composite z-score [2] was -0.215 and the composite z-score [3] was -0.101. For the same molecule, the composite z-score [4] was -0.0045, the composite z-score [5] was 0.245 and the composite z-score [6] was 0.974. For the same molecule, the composite z-score [7] was 0.897, the z-score [8] was 0.259 (inactive) and the composite z-score [9] was 0.0017. For the same molecule, the composite z-score [10] was 0.03, the composite z-score [11] was 0.911 and the z-score [12] was -0.664 (inactive). For the same molecule, the z-score [13] was -19.9 (active), the z-score [14] was -0.602 (inactive) and the composite z-score [15] was 0.574. For the same molecule, the z-score [16] was 2.08 (inactive).
For CNC(=O)C[C@H]1CC[C@H]2[C@@H](COc3ccc(NC(=O)Nc4cccc(C#N)c4)cc3C(=O)N2C)O1, the outcome [17] was “inactive”, the outcome [18] was “inactive” and the outcome [19] was “inactive”.
Cc1ccc(S[C@]2(C(=O)NCC(C)C)CC(=O)N(C(C)C)[C@@H]2c2ccc(CO)cc2)cc1 gave a composite z-score [1] of -1.02, a composite z-score [2] of -0.691 and a composite z-score [3] of -0.083. For the same molecule, the composite z-score [4] was -0.293, the composite z-score [5] was -0.625 and the composite z-score [6] was -0.517. For the same molecule, the composite z-score [7] was -0.0249, the z-score [8] was -0.781 (inactive) and the composite z-score [9] was 0.272. The composite z-score [10] was 0.271, the composite z-score [11] was 0.493 and the z-score [12] was 0.588 (inactive). The z-score [13] was -2.12 (inactive), the z-score [14] was -0.942 (inactive) and the composite z-score [15] was -0.219. The z-score [16] was 0.538 (inactive).
Work on [N-]=[N+]=NCc1ccccc1C[C@@]1(C(=O)O)N=C(c2ccc(OCCCO)cc2)O[C@@H]1c1ccccc1 yielded a composite z-score [1] of 0.673, a composite z-score [2] of -0.231 and a composite z-score [3] of -0.134. For the same molecule, the composite z-score [4] was -0.927, the composite z-score [5] was -0.0526 and the composite z-score [6] was 1.86. For the same molecule, the composite z-score [7] was 0.754, the z-score [8] was -1.08 (inactive) and the composite z-score [9] was 0.0724. For the same molecule, the composite z-score [10] was -0.226, the composite z-score [11] was 0.244 and the z-score [12] was -0.921 (inactive). For the same molecule, the z-score [13] was -1.23 (inactive), the z-score [14] was -1.22 (inactive) and the composite z-score [15] was 2.45. The z-score [16] was 0.41 (inactive).
In the case of CN(C[C@H]1N[C@@H](CO)[C@H]1c1ccc(-c2cccc(F)c2)cc1)S(C)(=O)=O, the outcome [17] is reported as “inactive” and the outcome [18] is reported as “inactive”.
COCCCNC(=O)[C@@]1(Cc2ccccc2)N=C(c2ccc(OCCCO)cc2)O[C@H]1c1ccccc1N=[N+]=[N-] gave a composite z-score [1] of 1.38, a composite z-score [2] of 0.768 and a composite z-score [3] of 0.269. It also gave a composite z-score [4] of 0.727, a composite z-score [5] of 1.14 and a composite z-score [6] of 0.276. The composite z-score [7] was 1.13, the z-score [8] was -1.37 (inactive) and the composite z-score [9] was 0.836. For the same molecule, the composite z-score [10] was -0.121, the composite z-score [11] was 0.85 and the z-score [12] was 0.448 (inactive). The z-score [13] was -0.051 (inactive), the z-score [14] was 2.71 (inactive) and the composite z-score [15] was 2.47. The z-score [16] was 1.59 (inactive).
